The full data set covers some 7,900 targets. This sample favours those with a hit. About 0.6% of all pairs of compound and target were hits. Unmarked numbers belong to inactive results.
Key:
Assay in all cases: log2 fold change, soluble protein after heating vs DMSO (PISA); higher = thermal stabilisation; K562 cells, 10 uM, 30 min; active = over 0.2 and 3.5 SD of the protein, either way, in both replicates (recomputed)
erlotinib = compound: C#Cc1cccc(Nc2ncnc3cc(OCCOC)c(OCCOC)cc23)c1 [erlotinib]
Procedure, shortened: (§1)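 K562 cells at 2×10^6 cells/mL were given 10 μM compound for 30 min. Aliquots then went through 3 min of heating across 48°C-58°C, were pooled, and were extracted in PBS with 0.5% NP-40 at 4°C, and the supernatant after 21,000xg for 90 min was quantified by TMTpro 16plex LC-MS/MS with channel sums equalised. Thermal stability relative to control samples, from duplicates, is given as log2 fold change.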

[1] = compound: C/C(=N\NC(=O)C1=CC(=CC=C1)S(=O)(=O)N2CCOCC2)/C3=C(C=CC(=C3)Cl)O
Procedure, shortened: as §1

[2] = compound: C1=CC(=C(C=C1Cl)C2=NC3=NC=CN=C3C(=N2)NC4=CC=NC=C4)F
Procedure, shortened: as §1

[3] = compound: C1=CC(=CC=C1C2=NC3=C(N2)C=C(C=C3)C(=O)N)OC4=CC=C(C=C4)Cl
Procedure, shortened: as §1

[4] = compound: C1=CC2=C(C=CC(=C2)/C=C\3/C(=O)NC(=NCC4=CC=CS4)S3)N=C1
Procedure, shortened: as §1

[5] = compound: C1=CC2=NC=CN=C2C=C1/C=C/3\C(=O)NC(=O)S3
Procedure, shortened: as §1

[6] = compound: C1=CC=C(C=C1)C2=NC(=C(N2)C3=CC=NC=C3)C4=CC(=C(C=C4)Cl)O
Procedure, shortened: as §1

[7] = compound: C1=CC=C2C(=C1)C3=NNC4=CC=CC(=C43)C2=O
Procedure, shortened: as §1

[8] = compound: C1CCN(C1)C(=O)NC2=CC=CC(=C2)NC3=NC=C(C(=N3)NCCC4=CN=CN4)Br
Procedure, shortened: as §1

[9] = compound: C1CN(CCC1(CC2=CC=C(C=C2)Cl)N)C3=NC=NC4=C3C=CN4
Procedure, shortened: as §1

Sequence of UniProt P18754 (P18754 whole entry, looked up): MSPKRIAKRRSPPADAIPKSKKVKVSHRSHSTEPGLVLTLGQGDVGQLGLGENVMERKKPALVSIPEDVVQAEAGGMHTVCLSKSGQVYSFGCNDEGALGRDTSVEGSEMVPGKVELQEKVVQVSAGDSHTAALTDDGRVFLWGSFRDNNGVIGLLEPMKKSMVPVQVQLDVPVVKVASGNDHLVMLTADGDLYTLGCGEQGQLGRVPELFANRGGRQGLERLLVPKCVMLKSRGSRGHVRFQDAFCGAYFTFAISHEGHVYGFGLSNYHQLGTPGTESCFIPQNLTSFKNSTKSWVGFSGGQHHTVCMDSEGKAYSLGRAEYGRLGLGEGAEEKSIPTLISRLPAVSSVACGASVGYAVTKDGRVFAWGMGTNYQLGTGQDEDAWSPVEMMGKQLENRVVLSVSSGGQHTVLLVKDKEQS
Sequence of UniProt O15027 (O15027 whole entry, looked up): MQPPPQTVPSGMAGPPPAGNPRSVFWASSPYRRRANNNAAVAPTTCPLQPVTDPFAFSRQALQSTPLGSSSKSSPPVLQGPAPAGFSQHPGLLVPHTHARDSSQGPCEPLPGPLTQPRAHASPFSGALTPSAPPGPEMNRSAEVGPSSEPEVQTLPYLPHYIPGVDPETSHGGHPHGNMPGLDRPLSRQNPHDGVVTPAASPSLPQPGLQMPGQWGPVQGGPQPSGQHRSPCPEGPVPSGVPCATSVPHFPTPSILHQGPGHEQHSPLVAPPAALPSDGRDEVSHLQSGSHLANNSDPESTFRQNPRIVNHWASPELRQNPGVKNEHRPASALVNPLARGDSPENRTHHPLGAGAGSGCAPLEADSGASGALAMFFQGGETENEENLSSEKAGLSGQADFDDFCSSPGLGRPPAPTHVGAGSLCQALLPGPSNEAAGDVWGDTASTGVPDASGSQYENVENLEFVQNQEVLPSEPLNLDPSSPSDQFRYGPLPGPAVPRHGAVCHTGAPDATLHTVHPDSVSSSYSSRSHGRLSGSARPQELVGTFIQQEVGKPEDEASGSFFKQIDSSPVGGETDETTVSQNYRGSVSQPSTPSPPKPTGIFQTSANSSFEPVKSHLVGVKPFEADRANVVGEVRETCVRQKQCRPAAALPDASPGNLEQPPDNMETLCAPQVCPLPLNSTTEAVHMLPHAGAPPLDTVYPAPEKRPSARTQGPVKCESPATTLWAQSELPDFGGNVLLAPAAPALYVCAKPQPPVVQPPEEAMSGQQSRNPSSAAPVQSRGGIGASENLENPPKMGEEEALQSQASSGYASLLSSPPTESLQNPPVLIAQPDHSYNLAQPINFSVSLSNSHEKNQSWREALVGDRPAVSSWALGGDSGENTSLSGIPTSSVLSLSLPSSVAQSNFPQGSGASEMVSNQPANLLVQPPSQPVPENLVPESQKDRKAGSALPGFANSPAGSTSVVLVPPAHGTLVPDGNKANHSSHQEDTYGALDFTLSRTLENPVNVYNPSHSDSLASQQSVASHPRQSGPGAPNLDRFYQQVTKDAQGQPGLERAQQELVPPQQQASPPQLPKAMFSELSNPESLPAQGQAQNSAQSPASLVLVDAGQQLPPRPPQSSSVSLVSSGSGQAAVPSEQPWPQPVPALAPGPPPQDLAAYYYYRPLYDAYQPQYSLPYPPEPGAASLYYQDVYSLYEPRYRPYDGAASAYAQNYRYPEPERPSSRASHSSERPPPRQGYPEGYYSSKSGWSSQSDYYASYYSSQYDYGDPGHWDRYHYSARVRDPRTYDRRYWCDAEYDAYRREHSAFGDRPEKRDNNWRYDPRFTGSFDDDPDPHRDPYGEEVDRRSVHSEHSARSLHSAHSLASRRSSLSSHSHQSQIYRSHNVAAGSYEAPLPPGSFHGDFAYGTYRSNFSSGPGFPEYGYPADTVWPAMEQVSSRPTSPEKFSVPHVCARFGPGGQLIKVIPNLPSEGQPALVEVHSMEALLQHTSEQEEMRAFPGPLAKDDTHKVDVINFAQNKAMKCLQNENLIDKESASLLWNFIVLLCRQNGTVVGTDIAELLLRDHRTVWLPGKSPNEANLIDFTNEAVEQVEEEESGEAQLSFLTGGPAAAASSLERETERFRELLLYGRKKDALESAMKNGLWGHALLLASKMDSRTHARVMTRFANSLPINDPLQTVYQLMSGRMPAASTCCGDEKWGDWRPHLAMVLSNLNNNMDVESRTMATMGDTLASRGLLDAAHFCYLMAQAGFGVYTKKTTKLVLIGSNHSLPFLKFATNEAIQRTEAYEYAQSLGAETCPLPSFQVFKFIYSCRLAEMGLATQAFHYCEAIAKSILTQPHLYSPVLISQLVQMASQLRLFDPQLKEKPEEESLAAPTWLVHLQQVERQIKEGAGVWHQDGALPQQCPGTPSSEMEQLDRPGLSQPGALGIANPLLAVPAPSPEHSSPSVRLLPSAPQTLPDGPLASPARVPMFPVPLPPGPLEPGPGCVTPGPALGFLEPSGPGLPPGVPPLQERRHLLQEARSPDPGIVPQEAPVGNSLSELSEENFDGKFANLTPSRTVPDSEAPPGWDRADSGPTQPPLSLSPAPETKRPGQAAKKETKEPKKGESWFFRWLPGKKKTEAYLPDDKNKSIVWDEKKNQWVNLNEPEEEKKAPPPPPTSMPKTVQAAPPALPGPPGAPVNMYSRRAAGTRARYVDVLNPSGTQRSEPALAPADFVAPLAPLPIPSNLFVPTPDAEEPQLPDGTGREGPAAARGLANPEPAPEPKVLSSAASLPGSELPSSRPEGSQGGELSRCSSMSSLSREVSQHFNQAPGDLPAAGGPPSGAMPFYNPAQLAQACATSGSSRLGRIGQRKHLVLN
Sequence of UniProt O94979 (O94979 whole entry, looked up): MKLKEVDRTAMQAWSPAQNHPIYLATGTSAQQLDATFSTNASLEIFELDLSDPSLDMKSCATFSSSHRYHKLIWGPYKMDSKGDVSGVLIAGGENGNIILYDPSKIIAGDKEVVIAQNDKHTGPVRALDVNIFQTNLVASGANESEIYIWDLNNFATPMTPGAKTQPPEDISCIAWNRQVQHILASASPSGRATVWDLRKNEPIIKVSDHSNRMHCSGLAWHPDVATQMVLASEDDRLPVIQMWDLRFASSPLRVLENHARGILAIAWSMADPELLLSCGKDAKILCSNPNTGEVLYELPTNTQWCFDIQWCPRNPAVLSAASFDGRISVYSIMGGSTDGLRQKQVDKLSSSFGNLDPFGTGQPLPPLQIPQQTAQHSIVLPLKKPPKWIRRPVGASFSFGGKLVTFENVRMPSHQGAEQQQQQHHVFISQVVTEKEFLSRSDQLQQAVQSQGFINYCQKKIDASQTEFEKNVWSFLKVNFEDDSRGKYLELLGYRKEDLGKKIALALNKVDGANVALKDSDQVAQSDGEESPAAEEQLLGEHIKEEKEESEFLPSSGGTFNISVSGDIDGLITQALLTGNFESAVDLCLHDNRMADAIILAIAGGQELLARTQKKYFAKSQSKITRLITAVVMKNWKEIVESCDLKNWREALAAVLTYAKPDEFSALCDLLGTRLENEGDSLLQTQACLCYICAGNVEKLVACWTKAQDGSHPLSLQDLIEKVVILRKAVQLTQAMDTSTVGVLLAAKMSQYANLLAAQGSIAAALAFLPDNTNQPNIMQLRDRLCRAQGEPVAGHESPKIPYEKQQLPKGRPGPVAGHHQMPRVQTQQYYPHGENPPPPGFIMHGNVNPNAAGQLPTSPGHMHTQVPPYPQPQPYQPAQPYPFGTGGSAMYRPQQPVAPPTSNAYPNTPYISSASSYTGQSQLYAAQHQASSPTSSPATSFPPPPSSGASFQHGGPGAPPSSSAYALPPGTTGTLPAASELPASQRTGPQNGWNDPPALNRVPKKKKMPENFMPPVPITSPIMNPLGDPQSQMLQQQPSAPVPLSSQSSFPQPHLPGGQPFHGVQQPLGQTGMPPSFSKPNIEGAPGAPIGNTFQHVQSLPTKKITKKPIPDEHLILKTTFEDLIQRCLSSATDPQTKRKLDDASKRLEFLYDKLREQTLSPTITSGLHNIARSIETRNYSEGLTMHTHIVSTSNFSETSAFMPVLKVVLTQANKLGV
Sequence of UniProt P05543 (P05543 whole entry, looked up): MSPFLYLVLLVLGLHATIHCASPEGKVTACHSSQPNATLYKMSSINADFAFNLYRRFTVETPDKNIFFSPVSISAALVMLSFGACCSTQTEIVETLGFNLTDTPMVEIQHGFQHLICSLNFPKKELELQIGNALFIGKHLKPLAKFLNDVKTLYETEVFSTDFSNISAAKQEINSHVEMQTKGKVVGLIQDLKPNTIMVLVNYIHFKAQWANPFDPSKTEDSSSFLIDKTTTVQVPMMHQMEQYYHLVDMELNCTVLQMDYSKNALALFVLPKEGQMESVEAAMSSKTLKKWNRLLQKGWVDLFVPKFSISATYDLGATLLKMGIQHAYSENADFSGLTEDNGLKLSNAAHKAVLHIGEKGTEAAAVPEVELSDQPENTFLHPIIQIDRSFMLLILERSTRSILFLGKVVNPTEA
Sequence of UniProt Q96I25 (Q96I25 whole entry, looked up): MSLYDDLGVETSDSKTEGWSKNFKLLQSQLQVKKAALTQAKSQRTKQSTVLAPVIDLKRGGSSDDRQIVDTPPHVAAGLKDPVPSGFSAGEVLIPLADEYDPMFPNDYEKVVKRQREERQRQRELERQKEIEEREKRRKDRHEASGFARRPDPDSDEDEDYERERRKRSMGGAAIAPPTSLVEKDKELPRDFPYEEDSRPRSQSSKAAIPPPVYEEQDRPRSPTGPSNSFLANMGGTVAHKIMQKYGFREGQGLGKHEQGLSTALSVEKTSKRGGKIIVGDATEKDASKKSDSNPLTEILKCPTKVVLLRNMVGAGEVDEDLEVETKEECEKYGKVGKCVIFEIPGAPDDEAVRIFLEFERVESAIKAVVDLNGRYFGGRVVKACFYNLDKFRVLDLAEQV
Sequence of UniProt Q8IZQ5 (Q8IZQ5 whole entry, looked up): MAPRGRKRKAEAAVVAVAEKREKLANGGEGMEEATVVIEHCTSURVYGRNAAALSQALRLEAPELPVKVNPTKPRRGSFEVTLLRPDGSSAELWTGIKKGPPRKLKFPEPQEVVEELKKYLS

Target	log2 fold change (erlotinib)	log2 fold change [1]	log2 fold change [2]	log2 fold change [3]	log2 fold change [4]	log2 fold change [5]	log2 fold change [6]	log2 fold change [7]	log2 fold change [8]	log2 fold change [9]
RPS15 (UniProt P62841)	-0.173	-0.259	-0.208	0.016	0.028	-0.092	0.036	-0.131	0.188	-0.138
SCO2 (UniProt O43819)	0.092	0.012	0.055	0.048	0.243	-0.054	0.017	0.163	-0.042	0.101
RCC1 isoform 2 (UniProt P18754)	0.158	0.195	0.11	0.03	0.105	-0.004	-0.003	0.018	-0.09	0.011
RRS1 (UniProt Q15050)	-0.099	-0.205	-0.536	-0.003	-0.095	0.004	-0.18	-0.018	0.162	-0.219
RAB5C isoform 2 (UniProt P51148)	0	0.042	0.066	0.015	-0.083	0.014	0.012	0.015	-0.003	0.043
RUNX1 isoform 8 (UniProt Q01196)	0.122	0.081	-0.03	0.048	-0.001	0.032	0.131	-0.033	–	–
RMC1 (UniProt Q96DM3)	0.028	0.124	0.048	0.04	0.027	-0.038	0.011	-0.055	0.048	-0.038
SEC23A (UniProt Q15436)	0.026	0.1	0.022	-0.036	-0.024	0.021	0.005	-0.018	0.019	-0.019
RIOK3 (UniProt O14730)	0.037	0.014	0.062	0.003	-0.019	0.048	-0.033	0.02	0.024	-0.025
SCD (UniProt O00767)	0.022	-0.256	0.143	-0.008	0.024	0.04	-0.059	-0.006	0.126	0.023
RBM17 (UniProt Q96I25)	0.039	0.044	0.015	-0.023	-0.085	-0.029	0.1	0.011	-0.08	-0.16
RAB3IL1 (UniProt E9PK89)	-0.238	-0.055	0.116	-0.001	0.058	0.104	-0.028	0.197	-0.162	0.004
RAB3GAP2 (UniProt Q9H2M9)	0.068	0.083	-0.043	-0.058	0.035	-0.011	-0.025	0.004	-0.068	-0.018
RPS27A (UniProt P62979)	-0.246	-0.143	-0.207	0.016	-0.136	-0.033	0.004	-0.062	0.111	-0.098
RPS3A (UniProt P61247)	-0.178	-0.041	-0.232	0.062	-0.039	-0.035	-0.028	0	0.088	-0.162
RBM39 (UniProt Q14498)	0.087	0.074	0.013	-0.028	-0.021	-0.052	-0.022	-0.168	-0.071	-0.232
RTF2 (UniProt Q9BY42)	0.026	0.063	0.035	-0.049	-0.049	-0.023	-0.035	-0.02	-0.074	0.045
RSPRY1 (UniProt Q96DX4)	0.028	0.079	0.016	0.041	0.017	-0.042	-0.006	-0.026	-0.014	0.033
SELENOH (UniProt Q8IZQ5)	0.032	0.013	-0.013	-0.003	-0.297 (active)	-0.002	0.034	0.003	-0.052	0.032
ROR2 (UniProt Q01974)	-0.045	0.058	0.01	0.023	0.02	0.011	0.076	-0.024	-0.041	-0.001
SESN2 (UniProt P58004)	0.154	0.108	-0.039	-0.003	0.016	0.007	-0.009	-0.008	-0.041	-0.109
SEC16A isoform 5 (UniProt O15027)	0.126	-0.143	-0.064	0.015	0.153	-0.018	0.044	0.069	0.06	0.017
SERINC1 (UniProt Q9NRX5)	-0.034	-0.023	-0.006	0.096	-0.026	0.085	0.018	0.149	0.115	-0.031
RPS21 (UniProt P63220)	-0.045	-0.062	-0.071	0.017	-0.056	0.079	-0.066	-0.027	0.033	0.017
RUFY1 (UniProt Q96T51)	0.01	0.094	-0.046	-0.018	0.022	0.034	-0.027	0	0.031	-0.084
SERPINA7 (UniProt P05543)	-0.118	-0.1	-0.024	0.091	0.15	-0.111	-0.004	-0.072	0.164	0.272
SEC31A (UniProt O94979)	0.049	0.023	0.006	-0.025	0.094	0.016	-0.045	0.023	-0.06	-0.025
RPS9 (UniProt P46781)	-0.099	-0.05	-0.384	0.024	-0.069	-0.011	0.047	0.002	0.102	-0.172
RPS25 (UniProt P62851)	-0.083	-0.071	-0.276	0.077	-0.075	-0.091	-0.067	0.033	0.061	-0.141
RAP1GDS1 isoform 5 (UniProt P52306)	0.019	-0.012	-0.021	-0.013	0.027	0.106	-0.016	-0.038	-0.023	-0.077

Source: the supplement of paper PMC10849652
